# Source: PubChem BioAssay
# Records with an inconclusive call do not appear. Active and inactive are the calls of the source.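 Rule for the calls, unless noted: active = normalized viability below 100% at a tested concentration; inactive = the rest.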
# Key:
# [1] = ovarian cancer cell viability with rucaparib, profiling panel, oncology-focused library, rucaparib conditional (AID 1508598); details: patient-derived ovarian cancer cells, CellTiter-Glo viability, 144 h, stronger effect = lower value
# [2] = target: Mitogen-activated protein kinase 7 (Homo sapiens) (UniProt Q13164); test: ERK5 transactivation activators in reporter cells, primary screen, cell-based, HTS (AID 1508626;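 active = luciferase signal above three times the same-plate solvent-only control wells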;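 note: luciferase driven by Gal4-ERK5 fusion binding five Gal4 sites before minimal TATA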); details: HeLa Gal4-ERK5 transactivation, 18 h, at 5 µM, stronger effect = higher value
# Mitogen-activated protein kinase 7 (Homo sapiens), sequence (Q13164 whole entry, looked up, the tested form may be a part): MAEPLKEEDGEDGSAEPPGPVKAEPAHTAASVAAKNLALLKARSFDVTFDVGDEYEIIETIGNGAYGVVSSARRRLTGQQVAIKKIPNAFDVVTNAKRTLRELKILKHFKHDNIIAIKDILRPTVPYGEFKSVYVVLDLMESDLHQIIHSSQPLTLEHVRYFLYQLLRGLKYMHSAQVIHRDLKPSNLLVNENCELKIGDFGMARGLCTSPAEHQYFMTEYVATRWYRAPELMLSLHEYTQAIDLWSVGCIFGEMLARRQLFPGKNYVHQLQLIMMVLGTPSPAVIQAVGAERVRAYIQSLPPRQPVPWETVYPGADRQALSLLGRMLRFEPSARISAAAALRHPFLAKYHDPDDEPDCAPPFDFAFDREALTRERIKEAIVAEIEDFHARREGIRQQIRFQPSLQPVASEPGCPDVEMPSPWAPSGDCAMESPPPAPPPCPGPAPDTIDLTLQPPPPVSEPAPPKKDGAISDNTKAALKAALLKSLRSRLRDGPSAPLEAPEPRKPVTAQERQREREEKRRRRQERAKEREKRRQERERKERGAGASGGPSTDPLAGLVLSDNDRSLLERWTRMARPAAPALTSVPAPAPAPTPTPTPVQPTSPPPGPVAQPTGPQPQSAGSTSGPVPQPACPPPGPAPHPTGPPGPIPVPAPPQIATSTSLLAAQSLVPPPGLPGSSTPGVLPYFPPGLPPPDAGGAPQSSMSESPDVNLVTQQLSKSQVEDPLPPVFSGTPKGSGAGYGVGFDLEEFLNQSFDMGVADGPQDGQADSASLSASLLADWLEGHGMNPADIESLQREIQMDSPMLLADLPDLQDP
# [3] = stimulators of nuclear beta-catenin in C2C12, primary screen, imaging, WNT3A-conditioned medium, mouse C2C12, NPC library (AID 1117326; in the data active = nuclear beta-catenin stimulation mostly above about 4.2%, no sharp cut-off; inactive = mostly below about 10%); details: stronger effect = higher value
# [4] = stimulators of insulin release from INS-1E, primary screen, cell-based, 5 mM glucose, NPC library (AID 1117329;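 active = compound raises insulin release from rat beta cells at 5 mM glucose, no numeric limit stated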); details: rat INS-1E insulin secretion, at 10 µM, stronger effect = higher value
# [5] = growth inhibition of GSK3B-pretreated HCT116 cells – cell-based, CellTiter-Glo, 0.2 to 20 µM (AID 1117336;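 active = compounds lowering colon cancer cell viability after pretreatment blocking the GSK3B kinase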); details: HCT116 viability after GSK3B inhibitor, at 20 µM, stronger effect = higher value
# [6] = inhibition of endothelial tube formation, primary screen, imaging, VEGF stimulated, CD31 staining, tube area, NPC library (AID 1117340;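 active = compound that reduces growth-factor-driven endothelial tube area in a mixed cell culture, no cutoff stated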); details: VEGF-stimulated ADSC/ECFC co-culture, at 10 µM, stronger effect = higher value
# [7] = glucagon-like peptide 1 release enhancers, primary assay, NCI-H716 cell line, NPC library (AID 1117341;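 active = compound raises GLP1 secretion from the human gut endocrine cells, with no numeric limit stated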); details: NCI-H716 cells, at 10 µM, stronger effect = higher value
# [8] = HCT116 colon cancer cell growth inhibition, primary screen, CellTiter-Glo luminescence, NPC library (AID 1117342;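 active = compounds that lower survival of HCT116 colon cancer cells in the luminescence readout, no numeric limit stated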); details: at 20 µM (top of the series)
# [9] = CellTiter-Glo luminescent readout of SW480 viability loss, NPC library primary (AID 1117343;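 active = compounds that lower viability of the colon cancer cells in the luminescence readout, with no numeric limit stated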); details: CellTiter-Glo luminescence; at 20 µM (top of the series) unless noted
# [10] = decreased DLD-1 cellular survival, CellTiter-Glo luminescent readout, NPC compound collection, primary HTS (AID 1117346;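 active = compounds that lower survival of DLD-1 colon cancer cells in the luminescence readout, no cutoff given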); details: DLD-1 viability, CellTiter-Glo luminescence; at 20 µM (top of the series)
# [11] = LFS_MB_P medulloblastoma growth inhibition, cell-based, chromothripsis tumors, cisplatin or BGB combos (AID 1671449; in the data active = inhibition above about 80%;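 note: cells exposed for 96 hours; 0% = vehicle DMSO and 100% = killing by high DMSO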); details: LFS_MB_P medulloblastoma cells
# [12] = HDN33 neuroblastoma growth inhibition, cell-based, chromothripsis tumors, cisplatin or BGB combos (AID 1671450; in the data active = inhibition above about 80%;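 note: cells exposed to compound for four days; 0% = vehicle DMSO and 100% = cell killing by high DMSO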); details: HDN33 neuroblastoma cells, stronger effect = higher value
# [13] = ICB984 medulloblastoma cell growth inhibition, synergistic combos for chromothripsis tumors, cisplatin or BGB combos (AID 1671451; call rule not given here;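 note: cells exposed for 96 hours before readout; 0% = vehicle DMSO and 100% = killing by high DMSO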); details: ICB984 medulloblastoma cells, drug combinations, stronger effect = higher value
# [14] = target: ATP-dependent translocase ABCB1 (Homo sapiens) (UniProt P08183); test: MDR1 (ABCB1) efflux transporter inhibition, cell-based (AID 377; in the data active = fluorescence slope change above about 50%); details: MDR1-expressing cells, fluorescent substrate accumulation slope; stronger effect = higher value; concentration not given here
# ATP-dependent translocase ABCB1 (Homo sapiens), sequence (P08183 whole entry, looked up): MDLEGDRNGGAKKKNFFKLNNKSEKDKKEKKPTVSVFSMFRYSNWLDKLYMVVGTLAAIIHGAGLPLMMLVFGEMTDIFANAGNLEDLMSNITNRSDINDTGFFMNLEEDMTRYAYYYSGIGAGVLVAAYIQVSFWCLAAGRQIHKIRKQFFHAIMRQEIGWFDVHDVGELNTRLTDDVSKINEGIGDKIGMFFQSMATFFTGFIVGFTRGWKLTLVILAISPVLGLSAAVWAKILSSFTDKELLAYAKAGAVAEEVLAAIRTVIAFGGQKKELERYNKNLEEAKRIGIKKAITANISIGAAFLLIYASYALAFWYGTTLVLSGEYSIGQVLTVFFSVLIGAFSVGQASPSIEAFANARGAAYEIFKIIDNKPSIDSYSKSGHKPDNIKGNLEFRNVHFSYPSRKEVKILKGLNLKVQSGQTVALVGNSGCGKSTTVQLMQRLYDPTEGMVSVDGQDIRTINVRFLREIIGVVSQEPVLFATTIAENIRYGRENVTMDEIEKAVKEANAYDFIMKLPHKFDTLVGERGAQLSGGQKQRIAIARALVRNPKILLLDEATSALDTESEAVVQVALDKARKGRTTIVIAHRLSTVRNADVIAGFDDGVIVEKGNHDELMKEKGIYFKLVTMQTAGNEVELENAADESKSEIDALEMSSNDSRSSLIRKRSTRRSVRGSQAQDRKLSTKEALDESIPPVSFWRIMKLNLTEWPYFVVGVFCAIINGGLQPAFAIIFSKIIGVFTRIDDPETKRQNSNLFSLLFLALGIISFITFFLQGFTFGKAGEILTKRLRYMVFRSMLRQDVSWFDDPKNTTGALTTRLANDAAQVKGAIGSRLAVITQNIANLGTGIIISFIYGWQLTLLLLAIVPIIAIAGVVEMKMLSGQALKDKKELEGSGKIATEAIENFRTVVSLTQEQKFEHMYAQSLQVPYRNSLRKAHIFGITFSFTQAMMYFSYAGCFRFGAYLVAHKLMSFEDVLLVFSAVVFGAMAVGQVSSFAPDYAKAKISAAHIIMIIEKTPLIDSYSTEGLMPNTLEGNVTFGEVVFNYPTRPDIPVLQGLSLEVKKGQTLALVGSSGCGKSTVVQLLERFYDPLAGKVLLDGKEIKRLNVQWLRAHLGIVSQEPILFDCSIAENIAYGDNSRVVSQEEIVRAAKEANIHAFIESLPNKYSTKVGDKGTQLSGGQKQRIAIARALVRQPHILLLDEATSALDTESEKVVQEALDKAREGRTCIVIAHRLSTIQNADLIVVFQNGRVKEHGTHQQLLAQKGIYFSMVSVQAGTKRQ
# [15] = at 5 µM, OCI-P5x cells, with rucaparib 20 µM, 100% = cells with rucaparib alone
# [16] = at 5 µM, OCI-P5x cells, without rucaparib
smiles,measurement,setting,value
CN1CC[C@H](c2c(O)cc(O)c3c(=O)cc(-c4ccccc4Cl)oc23)[C@H](O)C1,viability,[1]; [15],14.2% (active)
same,viability,[1]; [16],10.5% (active)
O=c1[nH]c(=O)n([C@H]2CCCO2)cc1F,viability,"[1]; at 0.000305 µM, OCI-C5x cells, with rucaparib 10 µM, 100% = cells with rucaparib alone",106% (inactive)
same,viability,"[1]; at 0.000305 µM, OCI-C5x cells, without rucaparib",122% (inactive)
same,viability,"[1]; at 0.000305 µM, OCI-P5x cells, with rucaparib 20 µM, 100% = cells with rucaparib alone",115% (inactive)
same,viability,"[1]; at 0.000305 µM, OCI-P5x cells, without rucaparib",110% (inactive)
same,viability,"[1]; at 0.00122 µM, OCI-C5x cells, with rucaparib 10 µM, 100% = cells with rucaparib alone",119% (inactive)
same,viability,"[1]; at 0.00122 µM, OCI-C5x cells, without rucaparib",122% (inactive)
same,viability,"[1]; at 0.00122 µM, OCI-P5x cells, with rucaparib 20 µM, 100% = cells with rucaparib alone",106% (inactive)
same,viability,"[1]; at 0.00122 µM, OCI-P5x cells, without rucaparib",107% (inactive)
same,viability,"[1]; at 0.00488 µM, OCI-C5x cells, with rucaparib 10 µM, 100% = cells with rucaparib alone",103% (inactive)
same,viability,"[1]; at 0.00488 µM, OCI-C5x cells, without rucaparib",127% (inactive)
same,viability,"[1]; at 0.00488 µM, OCI-P5x cells, with rucaparib 20 µM, 100% = cells with rucaparib alone",96% (active)
same,viability,"[1]; at 0.00488 µM, OCI-P5x cells, without rucaparib",106% (inactive)
same,viability,"[1]; at 0.0195 µM, OCI-C5x cells, with rucaparib 10 µM, 100% = cells with rucaparib alone",107% (inactive)
same,viability,"[1]; at 0.0195 µM, OCI-C5x cells, without rucaparib",121% (inactive)
same,viability,"[1]; at 0.0195 µM, OCI-P5x cells, with rucaparib 20 µM, 100% = cells with rucaparib alone",94.8% (active)
same,viability,"[1]; at 0.0195 µM, OCI-P5x cells, without rucaparib",99.2% (active)
same,viability,"[1]; at 0.0781 µM, OCI-C5x cells, with rucaparib 10 µM, 100% = cells with rucaparib alone",104% (inactive)
same,viability,"[1]; at 0.0781 µM, OCI-C5x cells, without rucaparib",112% (inactive)
same,viability,"[1]; at 0.0781 µM, OCI-P5x cells, with rucaparib 20 µM, 100% = cells with rucaparib alone",106% (inactive)
same,viability,"[1]; at 0.0781 µM, OCI-P5x cells, without rucaparib",107% (inactive)
same,viability,"[1]; at 0.313 µM, OCI-C5x cells, with rucaparib 10 µM, 100% = cells with rucaparib alone",31.7% (active)
same,viability,"[1]; at 0.313 µM, OCI-C5x cells, without rucaparib",24.1% (active)
same,viability,"[1]; at 0.313 µM, OCI-P5x cells, with rucaparib 20 µM, 100% = cells with rucaparib alone",47.7% (active)
same,viability,"[1]; at 0.313 µM, OCI-P5x cells, without rucaparib",16.2% (active)
same,viability,"[1]; at 1.25 µM, OCI-C5x cells, with rucaparib 10 µM, 100% = cells with rucaparib alone",110% (inactive)
same,viability,"[1]; at 1.25 µM, OCI-C5x cells, without rucaparib",115% (inactive)
same,viability,"[1]; at 1.25 µM, OCI-P5x cells, with rucaparib 20 µM, 100% = cells with rucaparib alone",97.8% (active)
same,viability,"[1]; at 1.25 µM, OCI-P5x cells, without rucaparib",97.2% (active)
same,viability,"[1]; at 5 µM, OCI-C5x cells, with rucaparib 10 µM, 100% = cells with rucaparib alone",133% (inactive)
same,viability,"[1]; at 5 µM, OCI-C5x cells, without rucaparib",111% (inactive)
same,viability,[1]; [15],87.8% (active)
same,viability,[1]; [16],94.3% (active)
CCOC(=O)[C@@](C)(N)Cc1ccc(O)c(O)c1,luciferase signal,[2],92 AU (inactive)
NC(=O)C(c1ccccc1)(c1ccccc1)[C@@H]1CCN(CCc2ccc3c(c2)CCO3)C1,luciferase signal,[2],108 AU (inactive)
CN1C[C@@H]2C[C@H]1CN2c1cc2c(cc1F)c(=O)c(C(=O)O)cn2C1CC1,nuclear beta-catenin stimulation,[3]; at 10 µM,0.8% (inactive)
same,nuclear beta-catenin stimulation,"[3]; stimulation, at 2 µM",-0.6%
same,insulin secretion stimulation,[4],0.3% (inactive)
same,viability decrease,[5],10.6% (inactive)
same,tube area decrease,[6],-6.5% (inactive)
same,GLP1 secretion stimulation,[7],-0.3% (inactive)
same,inhibition of viability,[8],3.9% (inactive)
same,viability decrease (inhibition),[9],-13% (inactive)
same,viability decrease (inhibition),[10],-40.5% (inactive)
same,inhibition,"[11]; at 0.5 µM, stronger effect = higher value",0.4% (inactive)
same,inhibition,"[11]; measured here: combination with BGB IC20, at 0.005 µM",-2.07%
same,inhibition,"[11]; measured here: combination with BGB IC40, at 0.005 µM",-7.14%
same,inhibition,"[11]; measured here: combination with BGB IC40, at 0.05 µM",-8.41%
same,inhibition,"[11]; measured here: combination with cisplatin, at 0.5 µM, stronger effect = higher value",-11.6%
same,inhibition,"[11]; measured here: combination with cisplatin, at 5 µM, stronger effect = higher value",-5.22%
same,inhibition,"[12]; BGB combo, at 5 µM",-34.1%
same,inhibition,[12]; at 0.5 µM,-30.1% (inactive)
same,inhibition,"[12]; cisplatin combo, at 5 µM",-33.7%
same,inhibition,"[12]; measured here: with BGB IC20 combination, at 0.5 µM",-23.1%
same,inhibition,"[12]; measured here: with cisplatin IC20 combination, at 0.5 µM",-48.5%
same,inhibition,"[12]; single agent, at 5 µM",-33.7%
same,inhibition,"[13]; BGB IC20 combo, at 0.005 µM",-24.2%
same,inhibition,"[13]; BGB IC40 combo, at 0.005 µM",-26.9%
same,inhibition,"[13]; BGB IC40 combo, at 0.05 µM",-20.5%
same,inhibition,[13]; at 0.5 µM,-31.1% (inactive)
same,inhibition,"[13]; cisplatin combo, at 0.05 µM",-23.9%
same,inhibition,"[13]; cisplatin combo, at 0.5 µM",-25.9%
same,inhibition,"[13]; cisplatin combo, at 5 µM",-68.4%
same,inhibition,"[13]; measured here: 5 uM single agent, at 5 µM",-23.8%
CCOc1cc(NC(C)=O)ccc1C(=O)OC,nuclear beta-catenin stimulation,[3]; at 10 µM,2.6% (inactive)
same,nuclear beta-catenin stimulation,"[3]; stimulation, at 2 µM",2%
same,insulin secretion stimulation,[4],4.4% (inactive)
same,tube area decrease,[6],11.7% (inactive)
same,GLP1 secretion stimulation,[7],0.3% (inactive)
C[C@]12CCC(=O)C=C1CC[C@H]1[C@@H]3CC[C@](O)(C(=O)CO)[C@@]3(C)C[C@H](O)[C@@]12F,fluorescence slope change,[14],9.8% (inactive)
same,nuclear beta-catenin stimulation,[3]; at 10 µM,-2.1% (inactive)
same,nuclear beta-catenin stimulation,"[3]; stimulation, at 2 µM",-2.1%
same,insulin secretion stimulation,[4],0.3% (inactive)
same,viability decrease,[5],-81.6% (inactive)
same,tube area decrease,[6],10.3% (inactive)
same,GLP1 secretion stimulation,[7],0.3% (inactive)
same,inhibition of viability,[8],-8.17% (inactive)
same,viability decrease (inhibition),[9],-20% (inactive)
same,viability decrease (inhibition),[10],-2% (inactive)
CC(=C(CCOC(=O)C(C)C)SSC(CCOC(=O)C(C)C)=C(C)N(C=O)Cc1cnc(C)nc1N)N(C=O)Cc1cnc(C)nc1N,nuclear beta-catenin stimulation,[3]; at 10 µM,-0.6% (inactive)
same,nuclear beta-catenin stimulation,"[3]; stimulation, at 2 µM",4.5%
same,insulin secretion stimulation,[4],31.5% (active)
same,viability decrease,[5],20.6% (inactive)
same,inhibition of viability,[8],30.9% (inactive)
same,viability decrease (inhibition),[9],-6.3% (inactive)
same,viability decrease (inhibition),[10],-3.9% (inactive)
